Experimental data: PubChem BioAssay (NCATS)
Inconclusive results are not listed. Unmarked numbers belong to inactive results. Activity calls are given as the source filed them. Calls come from the whole dose curve; as a rule, active = well fitted cell-killing curve with a large enough effect; inconclusive = small, poorly fitted or top-dose-only effect, or effect the other way; inactive = no such curve, though single readings can be large or run the other way.

What was measured:
[1] = Quantitative High-Throughput drug screen in 47 multiple myeloma cell lines against the NCATS MIPE library collection: OPM1_PLB cell viability assay (AID 1918989); note: nearly all actives have a fitted effect of over 40% in size
How it was run: (§1)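 MIPE 4.0 approved/investigational drugs; 500 cells/well; 48 h 37 °C humidified 5% CO2; CTG luminescence readout; DMSO = 100%, media = 0% viability.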

[2] = Quantitative High-Throughput drug screen in 47 multiple myeloma cell lines against the NCATS MIPE library collection: SKMM1_PLB cell viability assay (AID 1919863); conditions: SKMM1 myeloma viability, CellTiter-Glo ATP, 48 h; viability: hits give low values; note: nearly all actives have a fitted effect of over 35% in size; for viability: series mostly up to about 46 µM
How it was run: as §1

[3] = Quantitative High-Throughput drug screen in 47 multiple myeloma cell lines against the NCATS MIPE library collection: U266_ATCC cell viability assay (AID 1919864); note: nearly all actives have a fitted effect of over 35% in size
How it was run: as §1

[4] = Quantitative High-Throughput drug screen in 47 multiple myeloma cell lines against the NCATS MIPE library collection: XG6_PLB cell viability assay (AID 1919865); note: nearly all actives have a fitted effect of over 40% in size
How it was run: as §1

[5] = Quantitative High-Throughput drug screen in 47 multiple myeloma cell lines against the NCATS MIPE library collection: XG1_PLB cell viability assay (AID 1919866); note: nearly all actives have a fitted effect of over 35% in size
How it was run: as §1

[6] = Quantitative High-Throughput drug screen in 47 multiple myeloma cell lines against the NCATS MIPE library collection: VP6_DJ cell viability assay (AID 1919867); note: nearly all actives have a fitted effect of over 40% in size
How it was run: as §1

[7] = Quantitative High-Throughput drug screen in 47 multiple myeloma cell lines against the NCATS MIPE library collection: UTMC2_PLB cell viability assay (AID 1919868); note: nearly all actives have a fitted effect of over 55% in size
How it was run: as §1

[8] = Quantitative High-Throughput drug screen in 47 multiple myeloma cell lines against the NCATS MIPE library collection: PE2_PLB cell viability assay (AID 1919869); note: nearly all actives have a fitted effect of over 35% in size
How it was run: as §1

[9] = Quantitative High-Throughput drug screen in 47 multiple myeloma cell lines against the NCATS MIPE library collection: PCM6_Riken cell viability assay (AID 1919870); note: nearly all actives have a fitted effect of over 30% in size
How it was run: as §1

[10] = Quantitative High-Throughput drug screen in 47 multiple myeloma cell lines against the NCATS MIPE library collection: RPMI8226_ATCC cell viability assay (AID 1919871); note: nearly all actives have a fitted effect of over 30% in size
How it was run: as §1
Potency is the fitted concentration of half-maximal effect.

With `O=C(NOCC1CC1)c1ccc(F)c(F)c1Nc1ccc(I)cc1Cl` the Potency [1] was 18.7 µM (active), the Potency [2] was 20.9 µM (active) and the Potency [3] was 23.5 µM (active). For the same compound, the Potency [4] was 6.62 µM (active), the Potency [5] was 11.8 µM (active) and the Potency [6] was 4.69 µM (active). For the same compound, the Potency [7] was 13.2 µM (active), the Potency [8] was 6.62 µM (active) and the Potency [9] was 14.8 µM (active).
With `C[C@H](Cc1ccc(O)c(O)c1)[C@@H](C)Cc1ccc(O)c(O)c1` the Potency [1] was 26.4 µM (active), the Potency [2] was 18.7 µM (active) and the Potency [3] was 16.6 µM (active). For the same compound, the Potency [4] was 11.8 µM (active), the Potency [5] was 20.9 µM (active) and the Potency [6] was 16.6 µM (active). For the same compound, the Potency [8] was 11.8 µM (active).
For `COc1ccc(C2(C#N)CCC(C(=O)O)CC2)cc1OC1CCCC1` (centres undefined), the Potency [1] was 7.43 µM (active), the viability [2] was 137% and the Potency [3] was “inactive”. The Potency [6] was 16.6 µM (active), the Potency [8] was “inactive” and the Potency [9] was 16.6 µM (active). The Potency [10] was “inactive”.
With `N=C(N=C(N)N)N1CCOCC1` the Potency [1] was “inactive”, the viability [2] was 125% and the Potency [3] was 18.7 µM (active). For the same compound, the Potency [6] was “inactive”, the Potency [7] was “inactive” and the Potency [8] was “inactive”.
For `CN(C)CCCC1(c2ccc(F)cc2)OCc2cc(C#N)ccc21` (centres undefined), the Potency [1] was “inactive”, the viability [2] was 106% and the Potency [3] was 23.5 µM (active). For the same compound, the Potency [6] was “inactive”, the Potency [7] was “inactive” and the Potency [8] was “inactive”. The Potency [10] was 18.7 µM (active).
In the case of `Cc1cc(=O)oc2cc(O)ccc12`, the Potency [1] is reported as “inactive”, the viability [2] is reported as 114% and the Potency [3] is reported as “inactive”. The Potency [4] was “inactive”, the Potency [5] was “inactive” and the Potency [8] was “inactive”. The Potency [10] was “inactive”.
In the case of `Cc1nc(-c2ccc(OCC(C)C)c(C#N)c2)sc1C(=O)O`, the Potency [1] is reported as “inactive”, the viability [2] is reported as 114% and the Potency [3] is reported as “inactive”. For the same compound, the Potency [7] was “inactive”, the Potency [8] was “inactive” and the Potency [9] was “inactive”. The Potency [10] was “inactive”.
With `NC(=NCc1ccccc1)NC(=O)c1nc(Cl)c(N)nc1N` the Potency [1] was 16.6 µM (active), the viability [2] was 140% and the Potency [3] was 1.48 µM (active). For the same compound, the Potency [4] was 0.935 µM (active), the Potency [5] was 2.64 µM (active) and the Potency [6] was 7.43 µM (active). The Potency [7] was “inactive”, the Potency [8] was 9.35 µM (active) and the Potency [9] was 4.69 µM (active).
With `Cc1cccc(C#Cc2ccccc2)n1` the Potency [1] was 8.33 µM (active), the viability [2] was 120% and the Potency [3] was “inactive”. The Potency [5] was 14.8 µM (active) and the Potency [9] was “inactive”.
With `Nc1ccn([C@@H]2O[C@H](CO)[C@@H](O)C2O)c(=O)n1` (some centres undefined) the Potency [1] was “inactive”, the viability [2] was 123% and the Potency [3] was “inactive”. The Potency [4] was “inactive”, the Potency [5] was “inactive” and the Potency [6] was “inactive”. The Potency [8] was “inactive”, the Potency [9] was “inactive” and the Potency [10] was “inactive”.
With `COc1cc(Nc2c(C#N)cnc3cc(OCCCN4CCN(C)CC4)c(OC)cc23)c(Cl)cc1Cl` the Potency [1] was 2.64 µM (active), the Potency [2] was 23.5 µM (active) and the Potency [3] was 23.5 µM (active). For the same compound, the Potency [4] was 1.32 µM (active), the Potency [5] was 2.96 µM (active) and the Potency [6] was 1.05 µM (active). The Potency [7] was 0.526 µM (active) and the Potency [8] was 3.72 µM (active).
In the case of `CN(c1nccc(=O)[nH]1)C1CCN(c2nc3ccccc3n2Cc2ccc(F)cc2)CC1`, the Potency [1] is reported as 26.4 µM (active), the viability [2] is reported as 125% and the Potency [3] is reported as 11.8 µM (active). For the same compound, the Potency [4] was 18.7 µM (active), the Potency [5] was 18.7 µM (active) and the Potency [6] was 23.5 µM (active). The Potency [7] was 16.6 µM (active).
In the case of `CCOC(=O)C1=C(O)C(=O)N(Cc2ccccc2)C1`, the Potency [1] is reported as “inactive”, the viability [2] is reported as 107% and the Potency [3] is reported as “inactive”. The Potency [4] was “inactive”, the Potency [5] was “inactive” and the Potency [8] was “inactive”. The Potency [9] was “inactive”.
For `O=C(c1ccccc1)c1ccc2n1CCC2C(=O)O` (centres undefined), the Potency [1] was 20.9 µM (active), the viability [2] was 105% and the Potency [3] was 3.72 µM (active). For the same compound, the Potency [4] was 9.35 µM (active), the Potency [5] was 9.35 µM (active) and the Potency [6] was 9.35 µM (active). The Potency [7] was 14.8 µM (active), the Potency [8] was 9.35 µM (active) and the Potency [10] was “inactive”.
With `Oc1ccc2ccccc2c1SSc1c(O)ccc2ccccc12` the Potency [1] was 8.33 µM (active), the Potency [2] was 18.7 µM (active) and the Potency [3] was 20.9 µM (active). The Potency [4] was 10.5 µM (active), the Potency [5] was 11.8 µM (active) and the Potency [6] was 16.6 µM (active). The Potency [8] was 7.43 µM (active).
With `NNc1nncc2ccccc12` the Potency [1] was “inactive”, the viability [2] was 116% and the Potency [3] was “inactive”. For the same compound, the Potency [4] was “inactive”, the Potency [5] was “inactive” and the Potency [8] was “inactive”. For the same compound, the Potency [9] was “inactive” and the Potency [10] was “inactive”.
In the case of `CCC(C)(Oc1ccc(C2(c3ccc(OC(C)(CC)C(=O)O)cc3)CCCCC2)cc1)C(=O)O` (centres undefined), the Potency [1] is reported as “inactive”, the viability [2] is reported as 130% and the Potency [3] is reported as “inactive”. The Potency [4] was “inactive”, the Potency [5] was “inactive” and the Potency [6] was “inactive”. For the same compound, the Potency [8] was “inactive” and the Potency [10] was “inactive”.
For `CC(C)C[C@H](NC(=O)[C@H](Cc1ccccc1)NC(=O)c1cnccn1)B(O)O`, the Potency [1] was 0.0083 µM (active), the Potency [2] was 0.0372 µM (active) and the Potency [3] was 0.0093 µM (active). The Potency [4] was 0.0074 µM (active), the Potency [5] was 0.0105 µM (active) and the Potency [6] was 0.0074 µM (active). For the same compound, the Potency [7] was 0.148 µM (active) and the Potency [10] was 0.0187 µM (active).
For `CN(C)CCc1c[nH]c2ccc(Cn3cncn3)cc12`, the Potency [1] was “inactive”, the viability [2] was 127% and the Potency [3] was “inactive”. For the same compound, the Potency [5] was “inactive”, the Potency [6] was 2.09 µM (active) and the Potency [7] was “inactive”. For the same compound, the Potency [8] was “inactive”, the Potency [9] was “inactive” and the Potency [10] was “inactive”.
